Results as given in the supplement of paper PMC7411054.
Where a name gives a salt, the structure may show the parent alone.

Assays:
Test in all cases: lowest phenotypically active concentration; higher = less potent
Details in all cases: treatment time: 24 h
[1] = tested on: HepG2-CANX-COX4
Summary of the method: (§1)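 Four wells per concentration (0.3, 1, 3 or 9 µM) were treated for 24 h in each of fifteen gene-edited reporter lines from A549, HepG2 and WPMY1 cells, then imaged live. After normalising live-cell features to solvent control wells, deviation was defined as ≥3 of 4 wells lying past the 95th percentile of control Euclidean distances. Reproducibility was defined as a median replicate Pearson correlation above the 95th percentile of non-replicates. Both had to hold for phenotypic activity.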

[2] = tested on: HepG2-GM130-SQSTM1
Summary of the method: as §1

[3] = tested on: HepG2-TUBA1B-RELA
Summary of the method: as §1

[4] = tested on: WPMY1-TP53BP1-CLTA
Summary of the method: as §1

[5] = tested on: HepG2-TP53BP1-CLTA
Summary of the method: as §1

[6] = tested on: WPMY1-ACTB-RAB5A
Summary of the method: as §1

[7] = tested on: WPMY1-CANX-COX4
Summary of the method: as §1

[8] = tested on: A549-TP53BP1-CLTA
Summary of the method: as §1

[9] = tested on: WPMY1-TUBA1B-RELA
Summary of the method: as §1

CC1(C)CCC(C)(C)c2cc(C(O)C(=O)Nc3ccc(C(=O)O)cc3F)ccc21 (centres undefined)
lowest phenotypically active concentration [1]: 9 µM

O=C(O)[C@H]1CCCC[C@H]1C(=O)N1CCc2ccccc2[C@H]1CN1C(=O)c2ccccc2C1=O
lowest phenotypically active concentration [2]: 9 µM
lowest phenotypically active concentration [3]: 9 µM

CC(C)[C@@H](C)/C=C/[C@@H](C)[C@H]1CC[C@H]2C3=CC=C4C[C@@H](O)CC[C@]4(C)[C@H]3CC[C@]12C [Ergosterine]
lowest phenotypically active concentration [2]: 9 µM

Nc1nnc2[nH]c3ccccc3nc1-2
lowest phenotypically active concentration [1]: 9 µM

CC(C)NCC(O)COc1ccc(CC(N)=O)cc1 (centres undefined) [atenolol-()]
lowest phenotypically active concentration [4]: 9 µM

CCCc1cc2c(N3CCN(C4=NCC(C)(C)S4)CC3)ncnc2s1 [MI 2 dihydrochloride]
lowest phenotypically active concentration [1]: 9 µM
lowest phenotypically active concentration [2]: 9 µM
lowest phenotypically active concentration [5]: 9 µM
lowest phenotypically active concentration [6]: 3 µM

CO[C@H]1C=CO[C@@]2(C)Oc3c(C)c(O)c4c(O)c(c(/C=N/N5CCN(C)CC5)c(O)c4c3C2=O)NC(=O)C(C)=CC=C[C@H](C)[C@H](O)[C@@H](C)[C@@H](O)[C@@H](C)[C@H](OC(C)=O)[C@@H]1C [Rifampicin]
lowest phenotypically active concentration [1]: 3 µM

c1ccc(-c2n[nH]cc2-c2ccnc3ccccc23)nc1
lowest phenotypically active concentration [1]: 9 µM
lowest phenotypically active concentration [2]: 9 µM
lowest phenotypically active concentration [5]: 9 µM
lowest phenotypically active concentration [6]: 9 µM
lowest phenotypically active concentration [7]: 9 µM

COCCCOc1ccnc(CS(=O)c2nc3ccccc3[nH]2)c1C (centres undefined) [rabeprazole]
lowest phenotypically active concentration [3]: 9 µM

CNC(=C[N+](=O)[O-])NCCSCc1ccc(CN(C)C)o1 [ranitidine]
lowest phenotypically active concentration [2]: 1 µM

Cc1c(C)c2c(c(C)c1O)CC[C@@](C)(CCC[C@H](C)CCC[C@H](C)CCCC(C)C)O2 [Tocopherol (R,S)]
lowest phenotypically active concentration [1]: 3 µM

CC(C)N(CCCNC(=O)Nc1ccc(C(C)(C)C)cc1)C[C@H]1O[C@@H](n2cc(Br)c3c(N)ncnc32)[C@H](O)[C@@H]1O
lowest phenotypically active concentration [8]: 3 µM
lowest phenotypically active concentration [1]: 9 µM
lowest phenotypically active concentration [2]: 3 µM
lowest phenotypically active concentration [5]: 1 µM
lowest phenotypically active concentration [3]: 9 µM
lowest phenotypically active concentration [6]: 3 µM
lowest phenotypically active concentration [7]: 3 µM
lowest phenotypically active concentration [4]: 9 µM
lowest phenotypically active concentration [9]: 9 µM

O=C(/C=C/c1ccc(O)cc1)c1ccc(O)cc1O [Isoliquiritigenin]
lowest phenotypically active concentration [2]: 9 µM
lowest phenotypically active concentration [7]: 9 µM
lowest phenotypically active concentration [4]: 9 µM

S=c1[nH]cnc2nc[nH]c12 [mercaptopurine]
lowest phenotypically active concentration [1]: 9 µM
lowest phenotypically active concentration [3]: 9 µM
lowest phenotypically active concentration [7]: 9 µM
lowest phenotypically active concentration [9]: 9 µM

Cc1cc(C)c(C)c(S(=O)(=O)Nc2ccc(N3CC[C@H](C(=O)O)C3)c3ccccc23)c1C
lowest phenotypically active concentration [2]: 9 µM

CCc1c(C(=O)Nc2cc(S(=O)(=O)N(CC)CC)ccc2O)[nH]c(C)c1C(C)=O
lowest phenotypically active concentration [1]: 9 µM

O=c1c(O)c(-c2ccc(O)cc2)oc2cc(O)cc(O)c12 [Kaempferol]
lowest phenotypically active concentration [7]: 9 µM
lowest phenotypically active concentration [4]: 9 µM
